According to PubChem BioAssay (Tox21):
Results filed as inconclusive are left out. Activity calls are given as the source filed them. Unless noted, calls follow the shape of the dose curve; as a rule, active = well fitted curve in the direction sought with a large enough effect in the repeat runs; inconclusive = weak or mixed curves; inactive = no such curve, though single readings can be large; an effect the other way counts as inactive or inconclusive.

Columns and labels:
[1] = qHTS assay to identify small molecule agonists of the sonic hedgehog signaling (Shh) pathway (AID 1259368; calls by dose curve;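 also: NIH/3T3-derived 3T3Gli1-Luc cells carrying a stable Gli1-driven firefly luciferase reporter; series mostly up to about 92 µM; nearly all actives have a fitted effect of over 15% in size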)
Method in brief: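 Mouse fibroblast (NIH/3T3) reporter cells with stably integrated Gli1-Luc were treated 24 hr with compound; firefly luciferase luminescence served as the read-out.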

[2] = qHTS assay to identify small molecule agonists of the androgen receptor (AR) signaling pathway in the presence of an antagonist - cell viability counter screen (AID 1259379); also: nearly all actives have a fitted effect of over 25% in size; also: potency is read from the fitted curve at half-maximal effect
Method in brief: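 A CellTiter-Fluor read-out measured viability of MDA-kb2 reporter cells (MMTV promoter with AR and GR response elements). Treatment: nilutamide 3.0uM final with compounds at 15 concentrations, 16 hr, 37C, 0% CO2.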

[3] = biological target: Androgen receptor (Homo sapiens) (UniProt P10275); assay: qHTS assay to identify small molecule agonists of the androgen receptor (AR) signaling pathway in the presence of an antagonist (AID 1259381; calls by dose curve; also: nearly all actives have a fitted effect of over 15% in size)
Method in brief: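 Using human MDA-kb2 cells with an MMTV promoter–luciferase construct (AR and GR response elements), agonist activity is scored under 3.0uM nilutamide (final) co-treatment; 16hr incubation, 37C, luminescence readout via ONE-Glo.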

[4] = biological target: Estrogen receptor (Homo sapiens) (UniProt P03372); assay: qHTS assay to identify small molecule agonists of the estrogen receptor alpha (ER-alpha) signaling pathway in the presence of an antagonist (AID 1259383; calls by dose curve; also: top concentration of the series differs between compounds; nearly all actives have a fitted effect of over 15% in size)
Method in brief: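 Using VM7Luc4E2 cells seeded 24hr before treatment, antagonist ICI-182,780 (10.0nM final) was added, followed by compounds at 15 concentrations. Plates incubated 22hr; ONE-Glo luminescence quantified reporter activity.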

[5] = qHTS assay to identify small molecule agonists of the progesterone receptor (PR) signaling pathway - cell viability counter screen (AID 1346799; calls by dose curve; also: nearly all actives have a fitted effect of over 45% in size)
Method in brief: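 Cytotoxicity in PR-bla HEK293T cells: 16 h compound, 37C; CellTiter-Glo added post-FRET read; luminescence after 30 min RT.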

[6] = qHTS assay to identify small molecule antagonists of the TGF-beta/Smad signaling pathway - cell viability counter screen (AID 1346824); also: nearly all actives have a fitted effect of over 50% in size
Method in brief: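 SBE-bla HEK 293T cells were plated overnight at 37 C, then given compounds in DMSO plus TGF-beta1 (added as 0.25 ng/mL solution) for 5 hr. After the bla read, CellTiter-Glo was added to the same wells and luminescence read after 30 min at room temperature.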

[7] = qHTS assay to identify small molecule agonists of the TGF-beta/Smad signaling pathway - cell viability counter screen (AID 1346829); also: top concentration of the series differs between compounds; nearly all actives have a fitted effect of over 45% in size
Method in brief: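 CellTiter-Glo luminescence readout; SBE-bla HEK 293T cells, overnight plating, compound 5 hr at 37 C/5% CO2, then bla substrate 2 hr RT, then CellTiter-Glo 30 min RT.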

[8] = qHTS assay to identify small molecule agonists of the TGF-beta/Smad signaling pathway (AID 1346859; active = well fitted activation curve with a large enough effect in the signal ratio in the repeat runs, not every such curve was filed as active; the % refers to the signal ratio; also: series mostly up to about 77 µM)
Method in brief: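 Stable Smad binding element-beta-lactamase HEK 293T cells; 5 hr compound exposure at 37 C under 5% CO2; 2 hr room-temperature substrate step; fluorescence excited at 405 nm, collected at 460 nm and 530 nm.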

[9] = biological target: Thyrotropin-releasing hormone receptor (Homo sapiens) (UniProt P34981); assay: qHTS assay to identify small molecule antagonists of the thyrotropin-releasing hormone receptor (TRHR) signaling pathway (AID 1346877; active = well fitted inhibition curve with a large enough effect in the repeat runs, not every such curve was filed as active; also: series mostly up to about 51 µM)
Method in brief: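 Screening used HEK293 cells engineered with TRHR, with a brief 5 min room-temperature compound exposure preceding addition of TRH to 1 nM. The read-out was kinetic calcium-dye fluorescence, concentration-response from 15 doses in triplicate.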

[10] = qHTS assay to identify small molecule agonists of the estrogen receptor beta (ER-beta) signaling pathway - cell viability counter screen (AID 1259380); also: nearly all actives have a fitted effect of over 30% in size; also: potency is read from the fitted curve at half-maximal effect
Method in brief: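 Cells used were ER-beta-UAS-bla HEK293T in medium with 2% charcoal-stripped FBS. They were treated for 16 hr at 37C. Viability came from CellTiter-Glo luminescence.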

[11] = qHTS assay to identify small molecule antagonists of the estrogen receptor beta (ER-beta) signaling pathway - cell viability counter screen (AID 1259382); also: series mostly up to about 92 µM; nearly all actives have a fitted effect of over 55% in size
Method in brief: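 Agonist-stimulated (1nM E2) ER-beta-UAS-bla HEK293T cells are incubated with library compounds for 16 hr at 37C. Cell viability is then assessed in the reporter-assay wells by adding CellTiter-Glo and reading luminescence after 30 min.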

[12] = qHTS assay to identify small molecule agonists or antagonists of the thyroid stimulating hormone receptor (TSHR) signaling pathway - wild type cell line counter screen (AID 1259384; calls by dose curve)
Method in brief: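 Wild-type HEK293 cells were plated 18 h at 37 C/5% CO2, pin-dosed with compound plus Ro20-1724 medium, held 30 min at room temperature, then given cAMP-d2 and anti-cAMP-cryptate; fluorescence was read after 1 h. Fifteen concentrations, triplicate.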

[13] = biological target: Thyrotropin receptor (Homo sapiens) (UniProt P16473); assay: qHTS assay to identify small molecule antagonists of the thyroid stimulating hormone receptor (TSHR) signaling pathway (AID 1259385; calls by dose curve; also: nearly all actives have a fitted effect of over 20% in size)
Method in brief: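 TSHR-HEK293 cells were plated and held 18 h at 37C/5% CO2, then given compound plus Ro20-1724 and stimulated with TSH at 1.5 ng/mL final. After 30 min at room temperature, cAMP was detected with cAMP-d2/anti-cAMP-cryptate (1 h) by fluorescence.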

[14] = qHTS assay to identify small molecule agonists of the estrogen receptor alpha (ER-alpha) signaling pathway in the presence of an antagonist - cell viability counter screen (AID 1259386);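 also: cells exposed to compounds for 22 h at 37 °C before the viability read; nearly all actives have a fitted effect of over 30% in size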; also: potency is read from the fitted curve at half-maximal effect
Method in brief: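 ICI-182,780 at 10.0nM final accompanies the compound titration (15 concentrations, 22hr, 37C) on VM7Luc4E2 cells. The CellTiter-Fluor fluorescence readout runs in the same wells as the luciferase assay.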

[15] = biological target: Progesterone receptor (Homo sapiens) (UniProt P06401); assay: qHTS assay to identify small molecule antagonists of the progesterone receptor (PR) signaling pathway (AID 1346795; active = well fitted inhibition curve with a large enough effect in the signal ratio in the repeat runs, not every such curve was filed as active; the % refers to the signal ratio; also: potency is read from the fitted curve at half-maximal effect)
Method in brief: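 Inhibition of R5020-induced (1 nM final) beta-lactamase reporter signal in PR-UAS-bla HEK293T cells was scored by FRET fluorescence after overnight (16 hr) compound treatment.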

[16] = qHTS assay to identify small molecule antagonists of the progesterone receptor (PR) signaling pathway - cell viability counter screen (AID 1346798); also: series mostly up to about 92 µM; nearly all actives have a fitted effect of over 50% in size
Method in brief: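 ATP content as viability readout: CellTiter-Glo luminescence, 30 min room temperature, in PR-UAS-bla HEK293T cells after 16 hr compound/R5020 treatment at 37C and 5% CO2.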

[17] = biological target: Progesterone receptor (Homo sapiens) (UniProt P06401); assay: qHTS assay to identify small molecule agonists of the progesterone receptor (PR) signaling pathway (AID 1346784; calls by dose curve; also: nearly all actives have a fitted effect of over 30% in size)
Method in brief: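 Using charcoal-stripped serum (2%) to limit endogenous steroids, PR-UAS-bla HEK 293T cells received compounds for 16 hr at 37C after 6 hr plating; beta-lactamase FRET fluorescence was recorded following 2 hr substrate loading at room temperature.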

[18] = qHTS assay to identify small molecule antagonists of the sonic hedgehog signaling (Shh) pathway (AID 1259369; calls by dose curve; also: nearly all actives have a fitted effect of over 45% in size; also: potency is read from the fitted curve at half-maximal effect)
Method in brief: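 Conditioned medium drives Shh signalling in 3T3Gli1-Luc cells; compounds in DMSO co-applied, 24hr at 37 C, then luciferase luminescence.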

[19] = biological target: Estrogen receptor beta (Homo sapiens) (UniProt Q92731); assay: qHTS assay to identify small molecule antagonists of the estrogen receptor beta (ER-beta) signaling pathway (AID 1259378; active = well fitted inhibition curve with a large enough effect in the signal ratio in the repeat runs, not every such curve was filed as active; the % refers to the signal ratio; also: potency is read from the fitted curve at half-maximal effect)
Method in brief: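 ER-beta-UAS-bla HEK293T (GripTite) cells in 2% charcoal-stripped FBS medium were preincubated 6 hr at 37C, dosed with compound, then stimulated with 1 nM E2 (final) for 16 hr; beta-lactamase reporter read by B/G FRET fluorescence after 2 hr substrate loading.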

Measured: Potency

Chain of Estrogen receptor (Homo sapiens) (P03372 whole entry, looked up): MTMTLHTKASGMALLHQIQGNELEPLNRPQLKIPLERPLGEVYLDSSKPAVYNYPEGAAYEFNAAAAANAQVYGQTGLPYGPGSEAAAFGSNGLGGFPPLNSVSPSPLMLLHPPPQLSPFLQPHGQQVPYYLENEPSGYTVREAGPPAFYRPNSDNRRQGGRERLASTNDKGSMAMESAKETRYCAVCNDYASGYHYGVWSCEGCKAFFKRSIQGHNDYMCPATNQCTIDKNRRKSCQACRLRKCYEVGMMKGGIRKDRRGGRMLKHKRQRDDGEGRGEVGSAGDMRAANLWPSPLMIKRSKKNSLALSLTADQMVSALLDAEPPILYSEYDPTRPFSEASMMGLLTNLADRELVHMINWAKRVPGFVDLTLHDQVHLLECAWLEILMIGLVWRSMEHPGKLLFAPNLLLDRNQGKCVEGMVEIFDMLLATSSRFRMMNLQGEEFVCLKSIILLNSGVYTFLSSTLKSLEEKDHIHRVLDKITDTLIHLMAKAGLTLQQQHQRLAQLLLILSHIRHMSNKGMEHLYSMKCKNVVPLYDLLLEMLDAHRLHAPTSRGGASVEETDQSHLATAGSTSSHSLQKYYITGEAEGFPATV
Chain of Androgen receptor (Homo sapiens) (P10275 whole entry, looked up): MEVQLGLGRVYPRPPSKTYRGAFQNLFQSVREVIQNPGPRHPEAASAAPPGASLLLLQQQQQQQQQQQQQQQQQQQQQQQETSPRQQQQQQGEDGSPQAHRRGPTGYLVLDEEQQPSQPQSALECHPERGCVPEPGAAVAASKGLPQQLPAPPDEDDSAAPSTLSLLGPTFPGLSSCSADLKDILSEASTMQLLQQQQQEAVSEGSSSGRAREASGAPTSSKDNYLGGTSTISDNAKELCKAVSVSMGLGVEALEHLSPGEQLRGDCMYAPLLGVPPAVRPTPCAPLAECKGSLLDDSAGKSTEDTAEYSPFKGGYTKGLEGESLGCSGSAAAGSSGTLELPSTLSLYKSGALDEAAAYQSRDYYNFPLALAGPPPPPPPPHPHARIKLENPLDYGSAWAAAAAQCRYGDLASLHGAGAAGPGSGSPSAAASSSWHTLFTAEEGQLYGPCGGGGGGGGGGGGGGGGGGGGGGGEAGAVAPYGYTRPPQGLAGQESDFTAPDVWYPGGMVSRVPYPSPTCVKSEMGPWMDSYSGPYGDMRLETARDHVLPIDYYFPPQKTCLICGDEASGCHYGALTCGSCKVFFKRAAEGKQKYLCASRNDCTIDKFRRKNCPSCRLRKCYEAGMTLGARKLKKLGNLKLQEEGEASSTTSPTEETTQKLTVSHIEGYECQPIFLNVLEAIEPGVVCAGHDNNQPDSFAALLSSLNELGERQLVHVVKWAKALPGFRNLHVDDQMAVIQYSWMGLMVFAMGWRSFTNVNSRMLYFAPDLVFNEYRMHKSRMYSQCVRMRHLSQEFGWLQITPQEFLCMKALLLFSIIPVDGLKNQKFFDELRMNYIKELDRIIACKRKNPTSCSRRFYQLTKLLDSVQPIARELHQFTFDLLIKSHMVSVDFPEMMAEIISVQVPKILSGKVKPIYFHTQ
Chain of Thyrotropin receptor (Homo sapiens) (P16473 whole entry, looked up): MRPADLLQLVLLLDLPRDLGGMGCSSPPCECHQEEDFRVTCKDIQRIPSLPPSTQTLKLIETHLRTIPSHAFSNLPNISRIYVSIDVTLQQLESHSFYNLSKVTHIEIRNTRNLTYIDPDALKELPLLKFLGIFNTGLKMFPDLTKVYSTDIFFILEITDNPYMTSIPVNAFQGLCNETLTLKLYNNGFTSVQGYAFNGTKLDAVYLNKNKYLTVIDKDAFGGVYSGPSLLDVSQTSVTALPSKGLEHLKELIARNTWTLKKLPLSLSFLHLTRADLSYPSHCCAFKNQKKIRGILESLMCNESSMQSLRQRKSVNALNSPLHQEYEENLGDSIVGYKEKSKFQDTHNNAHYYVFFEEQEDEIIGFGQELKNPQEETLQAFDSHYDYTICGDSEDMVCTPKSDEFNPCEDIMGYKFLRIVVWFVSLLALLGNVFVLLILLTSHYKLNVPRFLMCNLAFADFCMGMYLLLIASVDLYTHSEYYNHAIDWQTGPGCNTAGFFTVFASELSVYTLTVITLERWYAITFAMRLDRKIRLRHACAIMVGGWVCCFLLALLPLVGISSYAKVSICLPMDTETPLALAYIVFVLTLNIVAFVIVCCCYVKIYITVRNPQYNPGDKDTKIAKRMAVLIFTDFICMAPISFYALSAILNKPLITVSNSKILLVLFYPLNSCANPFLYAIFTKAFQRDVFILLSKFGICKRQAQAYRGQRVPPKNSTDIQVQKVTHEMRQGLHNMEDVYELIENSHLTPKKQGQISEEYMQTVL
Chain of Progesterone receptor (Homo sapiens) (P06401 whole entry, looked up): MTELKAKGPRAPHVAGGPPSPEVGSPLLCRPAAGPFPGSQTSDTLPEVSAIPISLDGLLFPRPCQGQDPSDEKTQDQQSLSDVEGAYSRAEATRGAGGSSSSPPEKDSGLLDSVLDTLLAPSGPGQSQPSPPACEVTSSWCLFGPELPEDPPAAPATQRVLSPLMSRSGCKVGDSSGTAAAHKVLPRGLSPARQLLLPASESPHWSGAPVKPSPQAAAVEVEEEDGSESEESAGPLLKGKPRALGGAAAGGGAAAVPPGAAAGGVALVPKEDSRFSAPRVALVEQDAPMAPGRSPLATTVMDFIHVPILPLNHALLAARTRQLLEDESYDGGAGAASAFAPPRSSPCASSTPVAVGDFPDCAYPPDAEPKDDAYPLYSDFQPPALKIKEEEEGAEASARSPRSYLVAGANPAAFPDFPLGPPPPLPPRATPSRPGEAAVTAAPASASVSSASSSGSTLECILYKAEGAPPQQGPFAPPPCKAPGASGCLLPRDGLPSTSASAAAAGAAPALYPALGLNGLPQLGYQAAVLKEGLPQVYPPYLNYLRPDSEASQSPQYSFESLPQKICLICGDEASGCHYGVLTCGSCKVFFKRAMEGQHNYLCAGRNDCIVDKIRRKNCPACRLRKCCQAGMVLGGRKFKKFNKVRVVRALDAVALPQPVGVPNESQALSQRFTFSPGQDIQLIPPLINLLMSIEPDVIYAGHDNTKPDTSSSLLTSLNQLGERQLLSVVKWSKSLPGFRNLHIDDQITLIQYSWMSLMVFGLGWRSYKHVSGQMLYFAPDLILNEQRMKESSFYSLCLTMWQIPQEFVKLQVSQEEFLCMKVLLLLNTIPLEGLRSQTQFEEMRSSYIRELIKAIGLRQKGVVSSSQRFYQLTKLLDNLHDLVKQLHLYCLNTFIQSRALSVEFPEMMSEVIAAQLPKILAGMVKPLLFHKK
Chain of Thyrotropin-releasing hormone receptor (Homo sapiens) (P34981 whole entry, looked up): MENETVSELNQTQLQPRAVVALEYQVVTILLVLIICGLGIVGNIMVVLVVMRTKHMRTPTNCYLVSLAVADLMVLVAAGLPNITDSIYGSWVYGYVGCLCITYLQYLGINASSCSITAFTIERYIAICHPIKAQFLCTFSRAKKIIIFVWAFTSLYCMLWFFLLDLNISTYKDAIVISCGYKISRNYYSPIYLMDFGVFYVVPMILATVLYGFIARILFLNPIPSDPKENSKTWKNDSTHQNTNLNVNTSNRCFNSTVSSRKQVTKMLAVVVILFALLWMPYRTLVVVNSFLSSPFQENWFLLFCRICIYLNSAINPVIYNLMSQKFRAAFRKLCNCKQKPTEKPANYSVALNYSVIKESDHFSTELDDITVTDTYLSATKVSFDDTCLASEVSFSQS
Chain of Estrogen receptor beta (Homo sapiens) (Q92731 whole entry, looked up): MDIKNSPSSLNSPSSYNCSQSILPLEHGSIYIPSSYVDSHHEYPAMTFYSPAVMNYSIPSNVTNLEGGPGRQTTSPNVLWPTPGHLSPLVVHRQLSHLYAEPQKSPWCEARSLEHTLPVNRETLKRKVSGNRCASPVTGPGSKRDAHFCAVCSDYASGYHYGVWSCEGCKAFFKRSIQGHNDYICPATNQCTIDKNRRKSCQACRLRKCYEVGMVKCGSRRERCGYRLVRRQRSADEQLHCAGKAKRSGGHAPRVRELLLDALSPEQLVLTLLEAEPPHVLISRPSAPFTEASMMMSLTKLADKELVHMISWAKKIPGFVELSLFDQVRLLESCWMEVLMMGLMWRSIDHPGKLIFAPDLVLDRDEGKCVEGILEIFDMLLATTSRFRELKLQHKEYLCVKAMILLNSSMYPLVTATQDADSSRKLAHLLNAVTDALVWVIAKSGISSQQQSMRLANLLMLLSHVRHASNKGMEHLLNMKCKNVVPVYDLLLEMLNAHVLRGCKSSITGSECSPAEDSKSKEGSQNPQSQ

CCCCCC[C@@H](O)C/C=C\CCCCCCCC(=O)OCC(O)CO (stereo partly specified)
inactive: [1] | [2] | [3] | [4] | [5] | [6] | [7] | [8] | [9]

CC(=O)Oc1ccc([N+](=O)[O-])cc1CCl
active: [2] 30.6 µM | [14] 48.6 µM
not listed: [3] | [17] | [18] | [19]
inactive: all other assays above

O=c1c(O)c(-c2ccc(O)cc2)oc2cc(O)cc(O)c12
active: [15] 5.19 µM
inactive: [1] | [2] | [11] | [12] | [13] | [6] | [7]

CC(C)(c1ccccc1)c1ccccc1
not listed: [3] | [4] | [6] | [15] | [17] | [18] | [19]
inactive: all other assays above

C=CCc1ccccc1OCC(O)CNC(C)C (stereo unspecified)
not listed: [4] | [5] | [6] | [10] | [18] | [19]
inactive: all other assays above

CCOC(=O)C1=C(C)NC(C)=C(C(=O)OC)C1c1cccc(Cl)c1Cl (stereo unspecified)
inactive: [1] | [2] | [4] | [12] | [13] | [17] | [7] | [8] | [9]
active: [15] 3.76 µM

Cc1ccc2c(Br)cc(Br)c(O)c2n1
inactive: [2] | [11] | [12] | [13] | [6] | [7] | [8] | [9]
active: [10] 11.9 µM | [15] 18.8 µM

CCCCCCCCOc1ccc(C(=O)O)cc1
active: [15] 48 µM
not listed: [1] | [3] | [4] | [5] | [10] | [16] | [19]
inactive: all other assays above

O=C(/C=C/c1ccc(O)c(O)c1)O[C@@H]1C[C@@](OC(=O)/C=C/c2ccc(O)c(O)c2)(C(=O)O)C[C@@H](O)[C@@H]1O
not listed: [3] | [5] | [17] | [18] | [19]
inactive: all other assays above

N#CCc1ccc(Cl)cc1Cl
not listed: [3] | [6] | [17] | [18] | [19]
inactive: all other assays above

C[C@]1(Cn2ccnn2)[C@H](C(=O)O)N2C(=O)C[C@H]2S1(=O)=O
not listed: [3] | [10] | [11] | [15] | [17] | [18] | [19]
inactive: all other assays above

CN1CC(=O)N2[C@H](c3ccc4c(c3)OCO4)c3[nH]c4ccccc4c3C[C@@H]2C1=O
not listed: [3] | [7] | [14] | [15] | [18] | [19]
inactive: all other assays above

CCCCCCCCCCC(=O)O
not listed: [3] | [10] | [11] | [18] | [19]
inactive: all other assays above

c1cc(N(CC2CO2)CC2CO2)ccc1Cc1ccc(N(CC2CO2)CC2CO2)cc1 (stereo unspecified)
active: [18] 15.4 µM | [19] 27.3 µM
inactive: [10] | [3] | [11] | [4] | [12] | [6] | [7] | [9]
